Inconclusive results are not listed. Where a call stands in place of a potency, no number is given. Activity calls are given as the source filed them. The call rests on the fitted dose curve; in most records, active means well fitted curve in the direction sought with a large enough effect; inconclusive means small, poorly fitted or top-dose-only effect, or another doubt; inactive means no such curve, though single readings can be large; an effect the other way counts as inactive or inconclusive.
biological target: ATP-dependent 6-phosphofructokinase (Trypanosoma brucei brucei) (UniProt O15648); assay: qHTS Assay to Find Inhibitors of T. brucei phosphofructokinase: hit validation (AID 492961); conditions: T. brucei PFK, ADP-Glo luminescence; series mostly up to 51.4 µM
Sequence (O15648 whole entry, looked up): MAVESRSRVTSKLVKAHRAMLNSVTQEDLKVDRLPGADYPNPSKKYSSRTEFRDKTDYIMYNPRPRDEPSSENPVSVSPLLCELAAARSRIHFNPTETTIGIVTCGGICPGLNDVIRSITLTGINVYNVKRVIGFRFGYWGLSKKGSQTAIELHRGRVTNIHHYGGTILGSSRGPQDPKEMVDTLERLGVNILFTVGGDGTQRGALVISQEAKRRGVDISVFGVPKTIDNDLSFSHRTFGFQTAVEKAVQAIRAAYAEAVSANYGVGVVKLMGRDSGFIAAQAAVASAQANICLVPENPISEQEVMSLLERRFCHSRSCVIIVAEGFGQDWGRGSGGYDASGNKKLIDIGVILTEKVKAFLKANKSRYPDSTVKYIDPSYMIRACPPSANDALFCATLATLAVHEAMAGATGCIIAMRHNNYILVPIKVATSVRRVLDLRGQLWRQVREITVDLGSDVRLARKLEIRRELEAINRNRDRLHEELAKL
In short: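 Luminescence from ADP-Glo reports ADP generated as T. brucei PFK (1.25 nM) phosphorylates 0.5 mM fructose-6-phosphate using 0.1 mM ATP. Reactions ran 45 min at room temperature, pH 8.0.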

| Structure (SMILES) | outcome |
| --- | --- |
| CC=CC1=C(C(=O)O)N2C(=O)[C@H](NC(=O)[C@H](N)c3ccc(O)cc3)[C@@H]2SC1 | inactive |
| Nc1ccn([C@@H]2CS[C@H](CO)O2)c(=O)n1 | inactive |
| CC1(C)O[C@@H]2C[C@@H]3[C@H]4C[C@@H](F)C5=CC(=O)C=C[C@]5(C)[C@@]4(F)[C@@H](O)C[C@]3(C)[C@]2(C(=O)CO)O1 | inactive |
| COC(=O)C1=C(C)NC(C)=C(C(=O)OCCN2CCN(C(c3ccccc3)c3ccccc3)CC2)C1c1cccc([N+](=O)[O-])c1 (centres undefined) | inactive |
| CCC1=C[C@@H]2CN(C1)Cc1c([nH]c3ccccc13)[C@@](C(=O)OC)(c1cc3c(cc1OC)N(C)[C@@H]1[C@@](O)(C(=O)OC)[C@H](OC(C)=O)[C@]4(CC)C=CCN5CC[C@]31[C@@H]54)C2 | inactive |
| C[C@H]1C[C@@H]2[C@@H]([C@@H](O)C[C@@]3(C)[C@H]2CC[C@]3(O)C(=O)CO)[C@@]2(C)C=CC(=O)C=C12 | inactive |
| COc1c(N2C[C@@H]3CCCN[C@H]3C2)c(F)cc2c(=O)c(C(=O)O)cn(C3CC3)c12 | inactive |
| Nc1ccn([C@@H]2O[C@H](CO)[C@H](O)C2(F)F)c(=O)n1 | inactive |
| CC(C)(C)NC(=O)[C@H]1CN(Cc2cccnc2)CCN1C[C@@H](O)C[C@@H](Cc1ccccc1)C(=O)N[C@H]1c2ccccc2C[C@H]1O | inactive |
| O=C(O)CO.[NH2-].[NH2-].[Pt+2] | inactive |
| Nc1ccc(S(=O)(=O)Nc2ncccn2)cc1 | inactive |
| CC[C@H]1CN2CCc3cc(OC)c(OC)cc3[C@H]2C[C@@H]1C[C@@H]1NCCc2cc(OC)c(OC)cc21 | inactive |
| COC(=O)C[C@](O)(CCCC(C)(C)O)C(=O)O[C@@H]1C(OC)=C[C@]23CCCN2CCc2cc4c(cc2[C@H]13)OCO4 | inactive |
| COc1cc(C(=O)NS(=O)(=O)c2ccccc2C)ccc1Cc1cn(C)c2ccc(NC(=O)OC3CCCC3)cc12 | inactive |
| O=c1[nH]c(=O)n(C2CCCO2)cc1F (centres undefined) | inactive |
| CN1c2cc(O)c(N=NC(N)=O)cc2CC1S(=O)(=O)O (centres undefined) | inactive |

biological target: Ubiquitin carboxyl-terminal hydrolase 1 (Homo sapiens) (UniProt O94782); assay: Inhibitors of USP1/UAF1: Pilot qHTS (AID 504865); conditions: purified USP1/UAF1, Ub-rhodamine cleavage fluorescence; series mostly up to 114 µM; further: nearly all actives have a fitted effect of over 35% in size; further: potency means the concentration at half of the fitted maximal effect
Sequence (O94782 whole entry, looked up): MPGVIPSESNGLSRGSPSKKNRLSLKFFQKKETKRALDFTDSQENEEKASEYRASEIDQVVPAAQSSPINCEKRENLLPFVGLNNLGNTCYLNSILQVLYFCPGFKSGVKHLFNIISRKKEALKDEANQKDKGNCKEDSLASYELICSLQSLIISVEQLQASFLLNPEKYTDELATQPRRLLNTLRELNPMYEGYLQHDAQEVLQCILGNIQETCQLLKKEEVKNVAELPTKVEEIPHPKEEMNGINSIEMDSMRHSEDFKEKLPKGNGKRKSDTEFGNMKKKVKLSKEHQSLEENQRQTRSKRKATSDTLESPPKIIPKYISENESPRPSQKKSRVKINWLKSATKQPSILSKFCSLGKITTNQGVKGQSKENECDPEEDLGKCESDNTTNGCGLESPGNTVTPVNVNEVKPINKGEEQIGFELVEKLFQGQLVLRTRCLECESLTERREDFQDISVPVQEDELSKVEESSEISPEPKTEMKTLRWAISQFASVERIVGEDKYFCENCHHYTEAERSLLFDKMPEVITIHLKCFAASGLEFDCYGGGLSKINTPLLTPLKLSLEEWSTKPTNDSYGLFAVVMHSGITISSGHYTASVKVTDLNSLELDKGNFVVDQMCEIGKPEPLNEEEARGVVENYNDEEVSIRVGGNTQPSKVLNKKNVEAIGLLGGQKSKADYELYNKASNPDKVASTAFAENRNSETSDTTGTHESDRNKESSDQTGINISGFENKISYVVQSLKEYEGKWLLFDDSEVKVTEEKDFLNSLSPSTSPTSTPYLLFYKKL
In short: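 Enzyme-free wells gave the negative control, while test wells held 1nM USP1/UAF1 preincubated with compound for 15 min at room temperature. Ub-Rho at 150nM final started the reaction, and fluorescence at 480/540 nm was recorded kinetically.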

| Structure (SMILES) | Potency |
| --- | --- |
| O=c1c2ccccc2nc2n1CCc1c-2[nH]c2ccccc12 | inactive |
| CC=CC1=C(C(=O)O)N2C(=O)[C@H](NC(=O)[C@H](N)c3ccc(O)cc3)[C@@H]2SC1 | inactive |
| CC[C@@]1(O)C(=O)OCc2c1cc1n(c2=O)Cc2cc3cc(O)ccc3nc2-1 | inactive |
| CC1(C)O[C@@H]2C[C@@H]3[C@H]4C[C@@H](F)C5=CC(=O)C=C[C@]5(C)[C@@]4(F)[C@@H](O)C[C@]3(C)[C@]2(C(=O)CO)O1 | inactive |
| COC(=O)C1=C(C)NC(C)=C(C(=O)OCCN2CCN(C(c3ccccc3)c3ccccc3)CC2)C1c1cccc([N+](=O)[O-])c1 (centres undefined) | inactive |
| C[C@H]1C[C@@H]2[C@@H]([C@@H](O)C[C@@]3(C)[C@H]2CC[C@]3(O)C(=O)CO)[C@@]2(C)C=CC(=O)C=C12 | inactive |
| COc1c(N2C[C@@H]3CCCN[C@H]3C2)c(F)cc2c(=O)c(C(=O)O)cn(C3CC3)c12 | inactive |
| Nc1ccn([C@@H]2O[C@H](CO)[C@H](O)C2(F)F)c(=O)n1 | inactive |
| O=C(O)CO.[NH2-].[NH2-].[Pt+2] | inactive |
| Nc1ccc(S(=O)(=O)Nc2ncccn2)cc1 | inactive |
| COC(=O)C[C@](O)(CCCC(C)(C)O)C(=O)O[C@@H]1C(OC)=C[C@]23CCCN2CCc2cc4c(cc2[C@H]13)OCO4 | inactive |
| COc1cc(C(=O)NS(=O)(=O)c2ccccc2C)ccc1Cc1cn(C)c2ccc(NC(=O)OC3CCCC3)cc12 | 35.5 µM (active) |
| O=c1[nH]c(=O)n(C2CCCO2)cc1F (centres undefined) | inactive |
